Source: PubChem
In the library only some 5.3% were active in any assay of this set; here they are far more common.
Mot1-301 SUMO – SUMOylation pathway inhibition by Mot1-301 growth rescue; 320,000 tested, 1% active; S. cerevisiae Mot1-301 growth rescue, ATP luminescence, 38.5C; percent above DMSO median, 100 means doubled; growth rescue, % at 18.8 µM;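 active means every valid replicate shows activation above 250% relative to neutral control wells; inactive means the rest, any valid replicate at or below 250%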
HIF act – HIF pathway transcriptional activation. 300,000 tested, 0.32% active. U2OS HRE-luciferase reporter, luminescence; normalized: DMSO 0%, desferrioxamine 100%. activation, % at 7.5 µM (by protocol);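 active means mean activation of at least 10% of the iron chelator positive control signal, with at least half of replicates also reaching 10%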
PfM18AAP inh – PfM18AAP enzyme inhibition | recombinant PfM18AAP, H-Glu-NHMec fluorogenic cleavage | inhibition, % at 7.35 µM | 290,000 tested, 1.2% active;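 active means inhibition above the campaign mean inhibition over all tested compounds plus 3 SD, cut at about 28% in these data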
ALR H2O2 inh – blocks human ALR sulfhydryl oxidase activity. P55789. purified ALR, DTT oxidation, H2O2 HRP-luminol luminescence. inhibition, % (concentration not given with the values). 290,000 tested, 3.8% active;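 active means mean replicate inhibition above about 79%, with every replicate also reaching it, limit read from the data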
Target sequence (P55789 whole entry, looked up): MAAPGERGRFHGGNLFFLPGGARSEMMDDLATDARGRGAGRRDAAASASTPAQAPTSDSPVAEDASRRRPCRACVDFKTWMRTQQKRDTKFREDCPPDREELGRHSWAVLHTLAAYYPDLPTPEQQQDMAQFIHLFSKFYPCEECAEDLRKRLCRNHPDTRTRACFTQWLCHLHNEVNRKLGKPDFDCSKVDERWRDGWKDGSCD
Mot1 SUMO dose – SUMO pathway inhibitors in yeast Mot1-301 growth; shares compounds with Mot1-301 SUMO; 2,300 tested, under 10 active; S. cerevisiae Mot1-301 galactose growth, ATP luminescence, 24 h; -100 = growth of slx-deleted rescue strain; growth activity, percent, % at 42 µM;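 active means Signal drops as the depositor expects, and the fitted half-maximal dose is no more than ten times the top valid tested dose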;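 further: more negative values mean stronger growth rescue toward the control strain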
Hits are given with their value.

Results for Cc1cnc(=O)[nH]c1SCC(=O)c1ccc(F)cc1 ?
Mot1-301 SUMO: 436.5; HIF act: inactive; PfM18AAP inh: inactive; ALR H2O2 inh: 98.8; Mot1 SUMO dose: inactive

How did CCOc1ccc(Br)cc1CNCCN1CCOCC1 do in these assays?
Mot1-301 SUMO: 399; HIF act: inactive; PfM18AAP inh: inactive; ALR H2O2 inh: inactive; Mot1 SUMO dose: inactive

Results for Cn1c(Cn2nnc3ccccc32)nnc1SCC(=O)c1ccc(F)cc1 ?
Mot1-301 SUMO: 785; HIF act: inactive; PfM18AAP inh: inactive; ALR H2O2 inh: inactive; Mot1 SUMO dose: inactive

What do the screens show for `Cc1ccccc1NC(=O)COC(=O)c1cc(S(=O)(=O)N2CCOCC2)ccc1C`?
Mot1-301 SUMO: inactive; ALR H2O2 inh: inactive

What do the screens show for `COC(=O)c1c(C)cc(O)c(C=O)c1O`?
Mot1-301 SUMO: 566.7; HIF act: inactive; ALR H2O2 inh: inactive; Mot1 SUMO dose: inactive

How did c1ccc(-c2csc(NC3CCCCC3)n2)cc1 do in these assays?
Mot1-301 SUMO: 923; HIF act: inactive; PfM18AAP inh: inactive; ALR H2O2 inh: inactive; Mot1 SUMO dose: inactive

Results for CN(C(=O)COc1cc(=O)n(C)c2ccccc12)c1ccc(Cl)cc1 ?
Mot1-301 SUMO: 447; HIF act: inactive; PfM18AAP inh: inactive; Mot1 SUMO dose: inactive

What do the screens show for `Cc1ccc(CN2CCN(/N=C\C=C\c3ccccc3)CC2)cc1`?
Mot1-301 SUMO: inactive; HIF act: inactive; PfM18AAP inh: inactive; ALR H2O2 inh: inactive

What do the screens show for `CC1(C)CC(=O)C2=C(C1)NC(SCC(=O)Nc1ccccc1)=C(C#N)C2c1ccco1` (stereo not given)?
Mot1-301 SUMO: inactive; HIF act: inactive; PfM18AAP inh: inactive; ALR H2O2 inh: inactive

What do the screens show for `CCc1cc(=O)oc2c(C)c(OCC(=O)NCCCN3CCCC3=O)ccc12`?
Mot1-301 SUMO: inactive; HIF act: inactive; PfM18AAP inh: inactive; ALR H2O2 inh: inactive

What do the screens show for `COc1ccc(C)cc1NC(=S)N1CCN(c2ccccn2)CC1`?
Mot1-301 SUMO: 513; HIF act: inactive; PfM18AAP inh: inactive; ALR H2O2 inh: inactive; Mot1 SUMO dose: inactive

Results for O=c1[nH]c(CN2CCN(CCO)CC2)nc2ccccc12 ?
Mot1-301 SUMO: 587; HIF act: inactive; PfM18AAP inh: inactive; ALR H2O2 inh: inactive; Mot1 SUMO dose: inactive

Results for O=C(COC(=O)[C@@H]1CC(O)CN1S(=O)(=O)c1ccccc1[N+](=O)[O-])Nc1ccc2ccccc2c1 (stereo not given in full) ?
Mot1-301 SUMO: 495; HIF act: inactive; PfM18AAP inh: inactive; ALR H2O2 inh: inactive; Mot1 SUMO dose: inactive

What do the screens show for `CCOC(=O)c1cnc2oc3ccccc3n2c1=O`?
Mot1-301 SUMO: active; HIF act: inactive; PfM18AAP inh: inactive; Mot1 SUMO dose: inactive

How did CCCCCCCCc1nc(SCC(C)=O)n[nH]1 do in these assays?
Mot1-301 SUMO: 698.7; HIF act: inactive; PfM18AAP inh: inactive; ALR H2O2 inh: inactive; Mot1 SUMO dose: inactive

How did O=C(CSc1nnc(COc2ccccc2Cl)o1)NC(=O)NC1CCCC1 do in these assays?
Mot1-301 SUMO: 392; HIF act: inactive; PfM18AAP inh: inactive; ALR H2O2 inh: inactive; Mot1 SUMO dose: inactive

Results for CN(C)/C(=N\S(=O)(=O)c1ccc(F)cc1)c1ccccc1 ?
Mot1-301 SUMO: inactive; HIF act: inactive; PfM18AAP inh: inactive; ALR H2O2 inh: inactive

How did O=C(CSc1nnc(CNC(=O)c2ccco2)o1)Nc1nc2ccccc2s1 do in these assays?
Mot1-301 SUMO: active; HIF act: inactive; PfM18AAP inh: 29; ALR H2O2 inh: inactive; Mot1 SUMO dose: inactive

Results for O=C(CSc1ccc(-c2ccccc2)nn1)NCc1ccco1 ?
Mot1-301 SUMO: inactive; HIF act: inactive; PfM18AAP inh: inactive

Results for Clc1cc(Br)ccc1OCCOCCN1CCOCC1 ?
Mot1-301 SUMO: 504; HIF act: inactive; PfM18AAP inh: inactive; ALR H2O2 inh: inactive; Mot1 SUMO dose: inactive

What do the screens show for `CCN(CC)/C(=N\S(=O)(=O)c1ccc(F)cc1)c1ccccc1`?
Mot1-301 SUMO: 550.9; HIF act: inactive; PfM18AAP inh: inactive; ALR H2O2 inh: inactive; Mot1 SUMO dose: inactive

How did CNS(=O)(=O)c1cccc(C(=O)OCC(=O)Nc2ccc(OC)cc2[N+](=O)[O-])c1 do in these assays?
Mot1-301 SUMO: 810.3; HIF act: inactive; PfM18AAP inh: inactive; ALR H2O2 inh: inactive; Mot1 SUMO dose: inactive

Results for C#CCOCCOCCOCCNc1nc(N2CCN(C(=O)CCCCCCCCCCNC(=O)[C@H](CO)n3cc(CCCSC)nn3)CC2)nc(N2CCN(C(=O)CCCCCCCCCCNC(=O)[C@H](CCCN=C(N)N)n3cc(C[C@@H](C)CC)nn3)CC2)n1 ?
Mot1-301 SUMO: inactive; ALR H2O2 inh: inactive

How did O=C(CC1(CC2=NS(=O)(=O)c3ccccc3N2)CCCC1)NCCc1ccccc1 do in these assays?
Mot1-301 SUMO: 614.0; HIF act: inactive; PfM18AAP inh: inactive; ALR H2O2 inh: inactive; Mot1 SUMO dose: inactive

How did O=C(Nc1ccc(OC(F)(F)F)cc1)c1ccc2ccccc2n1 do in these assays?
Mot1-301 SUMO: 644.8; HIF act: inactive; PfM18AAP inh: inactive; ALR H2O2 inh: inactive; Mot1 SUMO dose: inactive

Results for COc1ccc(-c2cc(=O)c3cc(O)ccc3o2)cc1 ?
Mot1-301 SUMO: 553.6; HIF act: inactive; PfM18AAP inh: inactive; ALR H2O2 inh: inactive; Mot1 SUMO dose: inactive

How did COCCn1c(N)c(Sc2ccccc2[N+](=O)[O-])c(=O)[nH]c1=O do in these assays?
Mot1-301 SUMO: inactive; HIF act: inactive; PfM18AAP inh: inactive; ALR H2O2 inh: inactive

Results for CN(CCOc1ccc(-c2ccn(S(=O)(=O)c3cccc4ccccc34)n2)cc1)c1ccccn1 ?
Mot1-301 SUMO: 642.7; HIF act: inactive; PfM18AAP inh: inactive; ALR H2O2 inh: inactive; Mot1 SUMO dose: inactive

How did CC1(C)CC(=O)C=C(OC(=O)c2ccc(Cl)cc2)C1 do in these assays?
Mot1-301 SUMO: 470.5; HIF act: inactive; PfM18AAP inh: inactive; ALR H2O2 inh: 97.8; Mot1 SUMO dose: inactive

How did N#Cc1c(NC(=O)CCN2C(=O)c3ccccc3C2=O)oc(-c2ccccc2)c1-c1ccccc1 do in these assays?
Mot1-301 SUMO: inactive; HIF act: inactive; PfM18AAP inh: inactive; ALR H2O2 inh: inactive

How did CCOc1ccccc1NC(=O)CSc1nc2ccccc2c(=O)n1CC1CCCO1 (stereo not given) do in these assays?
Mot1-301 SUMO: inactive; HIF act: inactive; PfM18AAP inh: inactive; ALR H2O2 inh: inactive

Results for COc1cccc(/C=C2\SC(N3CCC(C)CC3)=NC2=O)c1OC ?
Mot1-301 SUMO: 615; HIF act: inactive; PfM18AAP inh: inactive; ALR H2O2 inh: inactive; Mot1 SUMO dose: inactive

Results for CCOC(=O)Nc1sc(=S)n(C)c1C ?
Mot1-301 SUMO: 509.4; HIF act: inactive; PfM18AAP inh: inactive; ALR H2O2 inh: 92.7; Mot1 SUMO dose: inactive

How did CCOC(=O)C1(Cc2cccc(F)c2)CCN(C(=O)c2cnccn2)CC1 do in these assays?
Mot1-301 SUMO: 632; HIF act: inactive; PfM18AAP inh: inactive; ALR H2O2 inh: inactive; Mot1 SUMO dose: inactive
